Where a name gives a salt, the structure may show the parent alone. ± gives the standard deviation of the averaged measurements.
Tests used:
Assay in all cases: growth (OD600 after 10 h); higher = more growth (less inhibition)
[1] = system: E. coli TESEC Alr+ wild-type control; conditions: compound 0.1 mM; raw OD600 reference: median of DMSO wells 0.241, cell-free background 0.041
Method: (§1)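 TESEC Mtb Alr E. coli, or the Alr+ wild-type control, in 384-well plates with Prestwick library compounds at 0.1 mM and 1% DMSO, across arabinose induction levels of 1E3 to 1E7 nM. Growth is read as OD600 after 10 h at 37 °C in triplicate biological replicates.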

[2] = system: E. coli TESEC Mtb Alr; conditions: compound 0.1 mM
Method: as §1

[3] = system: E. coli TESEC Mtb Asd; conditions: compound 0.1 mM
Method: (§2)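 TESEC E. coli strains in which the native enzyme is deleted and replaced by arabinose-inducible Mtb Asd, DapB, CysH or TrpD, each grown in its selective medium. Strains were screened against the Prestwick library at 0.1 mM and 1% DMSO in 384-well format at low and high arabinose induction. Growth is read as OD600 after 10 h in triplicate.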

[4] = system: E. coli TESEC Mtb DapB; conditions: compound 0.1 mM
Method: as §2

[5] = system: E. coli TESEC Mtb Alr; conditions: compound 0.1 mM; remark: listed apart in the source
Method: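 TESEC Mtb Alr E. coli (ΔaraC ΔtolC ΔentC Δalr ΔdadX, arabinose-inducible Mtb Alr) or the Alr+ wild-type control strain, grown in defined M9-fructose medium without D-alanine in 96-well plates with Prestwick library compounds at 0.1 mM and 1% DMSO. Low Alr induction is 0.1 µM arabinose and high induction is 10 mM arabinose.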

[6] = arabinose 1000 nM, raw OD600 reference: median of DMSO wells 0.294, cell-free background 0.041
[7] = arabinose 10000 nM, raw OD600 reference: median of DMSO wells 0.264, cell-free background 0.041
[8] = arabinose 100000 nM, raw OD600 reference: median of DMSO wells 0.201, cell-free background 0.041
[9] = arabinose 1000000 nM, raw OD600 reference: median of DMSO wells 0.193, cell-free background 0.041
[10] = arabinose 10000000 nM, raw OD600 reference: median of DMSO wells 0.146, cell-free background 0.041
[11] = arabinose induction (level): High, raw OD600 reference: median of DMSO wells 0.331, cell-free background 0.041
[12] = arabinose induction (level): Low, raw OD600 reference: median of DMSO wells 0.417, cell-free background 0.041
[13] = arabinose induction (level): High, raw OD600 reference: median of DMSO wells […], cell-free background 0.041
[14] = arabinose induction (level): Low, raw OD600 reference: median of DMSO wells 0.227, cell-free background 0.041
[15] = arabinose 100 nM, raw OD600 reference: median of DMSO wells 0.413, cell-free background 0.052
[16] = arabinose 10000000 nM, raw OD600 reference: median of DMSO wells […], cell-free background 0.052

SMILES	growth [1]	growth [2, 6]	growth [2, 7]	growth [2, 8]	growth [2, 9]	growth [2, 10]	growth [3, 11]	growth [3, 12]	growth [4, 13]	growth [4, 14]	growth [5, 15]	growth [5, 16]
N=C(N)N/N=C/c1c(Cl)cccc1Cl [Guanabenz acetate]	0.189 ± 0.012	0.224 ± 0.0084	0.2721 ± 0.00092	0.221 ± 0.021	0.144 ± 0.005	0.168 ± 0.0024	0.31 ± 0.039	0.432 ± 0.026	0.194 ± 0.0026	0.258 ± 0.065	0.408 ± 0.0073	0.318 ± 0.011
Cc1ccccc1OCC(O)CO (centres undefined) [Mephenesin]	0.258 ± 0.0026	0.286 ± 0.0091	0.261 ± 0.016	0.209 ± 0.016	0.184 ± 0.0048	0.14 ± 0.0045	0.416 ± 0.023	0.45 ± 0.025	0.197 ± 0.0078	0.239 ± 0.02	0.413 ± 0.0097	0.373 ± 0.0043
CN(C)CCCN1c2ccccc2Sc2ccc(C(F)(F)F)cc21 [Triflupromazine hydrochloride]	0.0405 ± 0.00036	0.03957 ± 0.00015	0.0392 ± 0.00026	0.0407 ± 0.00062	0.0391	0.042 ± 0.00055	0.0504 ± 0.0028	0.0491 ± 0.0012	0.0483 ± 0.00081	0.211 ± 0.15	0.298 ± 0.21	0.0543 ± 0.0015
CN(C)CCCSC(=N)N [Dimaprit dihydrochloride]	0.2627 ± 0.0019	0.308 ± 0.011	0.267 ± 0.0039	0.205 ± 0.014	0.201 ± 0.015	0.131 ± 0.0034	0.255 ± 0.035	0.409 ± 0.093	0.196 ± 0.006	0.199 ± 0.016	0.406 ± 0.015	0.349 ± 0.019
O=C1C(=O)c2ccccc2C(O)=C1C1CCC(c2ccc(Cl)cc2)CC1 (centres undefined) [Atovaquone]	0.171 ± 0.0064	0.2 ± 0.0057	0.182 ± 0.015	0.151 ± 0.015	0.105 ± 0.0069	0.133 ± 0.0044	0.271 ± 0.12	0.23 ± 0.017	0.199 ± 0.009	0.204 ± 0.015	0.442 ± 0.023	0.231 ± 0.025
CN(C/C=C/C#CC(C)(C)C)Cc1cccc2ccccc12 [Terbinafine]	0.214 ± 0.0072	0.272 ± 0.0085	0.226 ± 0.025	0.177 ± 0.0062	0.085 ± 0.0043	0.174 ± 0.0062	0.296 ± 0.046	0.41 ± 0.037	0.182 ± 0.047	0.218 ± 0.03	0.145 ± 0.035	0.0574 ± 0.0026
O=C(O)CCNC(=O)c1ccc(/N=N/c2ccc(O)c(C(=O)O)c2)cc1 [Balsalazide Sodium]	0.276 ± 0.0079	0.318 ± 0.0085	0.2664 ± 0.0024	0.213 ± 0.0045	0.206 ± 0.0036	0.138 ± 0.0021	0.252 ± 0.008	0.434 ± 0.012	0.232 ± 0.0039	0.241 ± 0.014	0.394 ± 0.035	0.378 ± 0.014
CCOC(=O)C1=C(COCCN)NC(C)=C(C(=O)OC)C1c1ccccc1Cl (centres undefined) [Amlodipine]	0.231 ± 0.0038	0.2004 ± 0.0019	0.23 ± 0.022	0.179 ± 0.0029	0.0929 ± 0.0035	0.104 ± 0.0021	0.132 ± 0.0075	0.136 ± 0.0072	0.155 ± 0.077	0.205 ± 0.017	0.398 ± 0.0055	0.282 ± 0.011
Nc1ccc(S(=O)(=O)Nc2ccccn2)cc1 [Sulfapyridine]	0.239 ± 0.0046	0.295 ± 0.018	0.261 ± 0.0053	0.219 ± 0.0099	0.174 ± 0.0063	0.141 ± 0.0049	0.354 ± 0.035	0.412 ± 0.015	0.188 ± 0.02	0.215 ± 0.041	0.405 ± 0.013	0.325 ± 0.0082
Nc1ncn(C2OC(CO)C(O)C2O)c(=O)n1 (centres undefined) [Azacytidine-5]	0.093 ± 0.0029	0.106 ± 0.0065	0.0449 ± 0.0005	0.113 ± 0.0011	0.0465 ± 0.00069	0.0822 ± 0.0002	0.125 ± 0.0088	0.192 ± 0.065	0.199 ± 0.03	0.193 ± 0.027	0.385 ± 0.022	0.066 ± 0.0049
COc1ccc(-c2cc(=S)ss2)cc1 [Anethole-trithione]	0.182 ± 0.013	0.232 ± 0.008	0.218 ± 0.019	0.18 ± 0.0053	0.12 ± 0.026	0.168 ± 0.0049	0.211 ± 0.018	0.263 ± 0.022	0.193 ± 0.0052	0.218 ± 0.011	0.4304 ± 0.0029	0.369 ± 0.019
CN[C@H]1CC[C@@H](c2ccc(Cl)c(Cl)c2)c2ccccc21 [Sertraline]	0.0407 ± 0.00036	0.0417 ± 0.0013	0.0403 ± 0.0019	0.0432 ± 0.0016	0.0393 ± 0.0007	0.0414 ± 0.00047	0.0545 ± 0.0057	0.0508 ± 0.0037	0.0504 ± 0.00093	0.0522 ± 0.0014	0.392 ± 0.036	0.0517 ± 0.00092
CCN1C(=O)NC(c2ccccc2)C1=O (centres undefined) [Ethotoin]	0.244 ± 0.0096	0.304 ± 0.008	0.254 ± 0.0063	0.191 ± 0.009	0.187 ± 0.006	0.142 ± 0.0016	0.434 ± 0.031	0.446 ± 0.014	0.217 ± 0.01	0.243 ± 0.051	0.4121 ± 0.0041	0.353 ± 0.017
CN(C)CCOC(c1ccccc1)c1ccccc1.Cn1c(=O)c2[nH]c(Cl)nc2n(C)c1=O [Dimenhydrinate]	0.213 ± 0.0024	0.255 ± 0.012	0.226 ± 0.0081	0.174 ± 0.011	0.134 ± 0.01	0.133 ± 0.0031	0.261 ± 0.044	0.342 ± 0.12	0.174 ± 0.0038	0.197 ± 0.014	0.402 ± 0.008	0.319 ± 0.0044
CC(C)c1c(C(=O)Nc2ccccc2)c(-c2ccccc2)c(-c2ccc(F)cc2)n1CC[C@@H](O)C[C@@H](O)CC(=O)O [Atorvastatin]	0.12 ± 0.0024	0.177 ± 0.0077	0.108 ± 0.0075	0.168 ± 0.0033	0.0909 ± 0.0015	0.136 ± 0.0052	0.169 ± 0.018	0.169 ± 0.018	0.171 ± 0.018	0.183 ± 0.031	0.352 ± 0.058	0.175 ± 0.037
c1ccc2c(c1)CCCC2C1=NCCN1 (centres undefined) [Tetrahydrozoline hydrochloride]	0.237 ± 0.0097	0.297 ± 0.012	0.247 ± 0.0046	0.184 ± 0.015	0.174 ± 0.0044	0.14 ± 0.0055	0.435 ± 0.062	0.437 ± 0.03	0.203 ± 0.018	0.226 ± 0.031	0.4131 ± 0.0035	0.343 ± 0.01
Cc1onc(-c2ccccc2Cl)c1C(=O)N[C@@H]1C(=O)N2[C@@H]1SC(C)(C)[C@@H]2C(=O)O [Cloxacillin sodium salt]	0.2567 ± 0.0017	0.288 ± 0.018	0.267 ± 0.005	0.217 ± 0.025	0.183 ± 0.0023	0.144 ± 0.0071	0.32 ± 0.051	0.41 ± 0.046	0.162 ± 0.01	0.208 ± 0.015	0.417 ± 0.0066	0.344 ± 0.014

Source: the supplement of paper PMC9262897, “Low-cost anti-mycobacterial drug discovery using engineered E. coli” (Nature Communications, 2022)
